# Data taken from the supplement of paper PMC12669032.
# Several values for one entry are separate records, joined by “and”; a condition that tells them apart may be missing. Identical values can stand only once. Values without a mark were called inactive.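 Rule for the calls: active = AUC reduced over 20% with Padj below 0.05 in at least 2 of 3 replicates; inactive = otherwise.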
# How the values were obtained:
# Assay in all cases: growth AUC relative to DMSO control (median of replicates) (fraction); higher = more growth (less inhibition), active = hit call of the paper
# Conditions in all cases: 20 µM; 24 h
# Akkermansia muciniphila = tested on: Akkermansia muciniphila
# In short: (§1)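 For each compound at 20 µM (1% DMSO), gut bacterial monocultures seeded at OD600 0.05 grew anaerobically in mGAM at 37 °C in round-bottom 96-well plates. Hourly OD600 readings over 24 h gave growth curves whose minimum OD was set to 0. Area under these curves was normalised to the plate median of solvent-only wells, or to row and column medians on the industrial chemical plate. Values are medians of three biological replicates grown on separate days.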
# Bacteroides caccae = tested on: Bacteroides caccae
# In short: as §1
# Bacteroides clarus = tested on: Bacteroides clarus
# In short: as §1
# Bacteroides dorei = tested on: Bacteroides dorei
# In short: as §1
# Bacteroides stercoris = tested on: Bacteroides stercoris
# In short: as §1
# [1] = tested on: Bacteroides thetaiotaomicron
# In short: as §1
# Bacteroides uniformis = tested on: Bacteroides uniformis
# In short: as §1
# [2] = tested on: Bifidobacterium longum subsp. longum
# In short: as §1
# Clostridium difficile = tested on: Clostridium difficile
# In short: as §1
# Collinsella aerofaciens = tested on: Collinsella aerofaciens
# In short: as §1
SMILES,growth AUC (Akkermansia muciniphila),growth AUC (Bacteroides caccae),growth AUC (Bacteroides clarus),growth AUC (Bacteroides dorei),growth AUC (Bacteroides stercoris),growth AUC [1],growth AUC (Bacteroides uniformis),growth AUC [2],growth AUC (Clostridium difficile),growth AUC (Collinsella aerofaciens)
CCOC(=O)Nc1cccc(OC(=O)Nc2ccccc2)c1,0.899,1.06,0.961,1,0.889,0.998,0.95,0.944,0.986,0.977
OCC1C(CO)C2(Cl)C(Cl)=C(Cl)C1(Cl)C2(Cl)Cl (stereo not given),0.817,0.721 (active),0.818,0.859,0.259,0.799 (active),0.275 (active),1.04,0.901,0.947
CCC(=O)Nc1ccc(Cl)c(Cl)c1,0.797,1,0.978,1.03,0.972,0.988,0.969,0.837,1.03,0.999
COc1nc(C)nc(NC(=O)NS(=O)(=O)c2ccccc2Cl)n1,0.942,1,0.959,0.99,0.929,0.958,1,0.938,1.02,1.04
CC(C)N(C(=O)COc1nnc(C(F)(F)F)s1)c1ccc(F)cc1,0.411 (active),1.05,1.02,0.996,0.973,0.952,0.907,1.03,0.955,1.01
ClC(Cl)=C(c1ccc(Cl)cc1)c1ccc(Cl)cc1,1.1,0.933,0.961,0.953,1.18,0.956,1.01,1.05,0.969,0.842
O=S1OC[C@@H]2[C@H](CO1)[C@]1(Cl)C(Cl)=C(Cl)[C@@]2(Cl)C1(Cl)Cl (stereo not given in full),0.871 and 0.977,0.96 and 1.01,0.957 and 0.941,0.965 and 0.954,0.913 and 0.734,0.959 and 0.894,0.903 and 0.899,0.963 and 0.916,0.98 and 0.994,0.99 and 0.941
COc1nc(C)nc(NC(=O)NS(=O)(=O)c2ccccc2CCC(F)(F)F)n1,0.874,0.985,1.01,0.992,0.978,0.948,0.978,0.966,0.992,0.966
c1cc2ccc3cccc4ccc(c1)c2c34,0.918,0.992,1,0.997,1.01,0.997,1.02,0.948,0.959,0.946
COP(=O)(OC)C(O)C(Cl)(Cl)Cl (stereo not given),0.955,1.04,1.01,1,1.01,1.01,1.02,1.02,1,1.01
CCCN(CCC)c1c([N+](=O)[O-])cc(C(C)C)cc1[N+](=O)[O-],1.12,1.01,0.978,0.994,0.991,0.962,1.03,1.02,0.991,0.99
CNC(=O)Oc1cc(C)c(SC)c(C)c1,1.07,0.934,1,0.971,0.912,1.01,0.989,1.34,1.01,0.934
CC(C)(C)C(O)/C(=C/c1ccc(Cl)cc1Cl)n1cncn1 (mixture of isomers),1,0.869,0.947,0.854,1.32,0.88,0.874,1.02,0.964,1.03
CO/N=C(/C1=NOCCO1)c1ccccc1Oc1ncnc(Oc2ccccc2Cl)c1F,0.963,0.987,0.957,0.938,0.941,0.961,0.963,0.845,0.948,1.02
